Screens deposited in PubChem BioAssay by National Center for Advancing Translational Sciences (NCATS).
Rows were chosen to be rich in hits. Some 19% of all compounds tested hit in one or more screens of this group.
IL1B secr inh = blocks inflammasome-driven IL-1 beta release. 360,000 compounds, 4.7% hits. AID 743279. activity change, % at 57.5 µM. THP-1 LPS/ATP IL-1B secretion, AlphaLISA, 16 h; active compounds read low; in the data active = activity change below about -50%; inconclusive = mostly about -30% to -49%
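THP-1 cells pretreated 1 hr with compounds (up to 57.5 uM final), then stimulated with LPS (250 ng/mL final) plus ATP (1.25 mM final); secreted IL-1B measured by AlphaLISA after 16 hr, decreased signal indicating inhibition.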
HT1080NT lethal = kills 2HG-producing HT-1080-NT fibrosarcoma cells; 360,000 compounds, 1.6% hits; Potency, µM (series often up to 46.1 µM), inactives show at the top dose activity, negative = less viability, most hits filed as cytotoxic; HT-1080-NT fibrosarcoma viability, CellTiter-Glo ATP luminescence, 48 h;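 note: NT is the 2HG producing partner of a matched IDH1 knockdown line; potency is the fitted concentration of half-maximal effect; 0% = DMSO-treated cells and -100% = media-only wells without cells; nearly all actives have a fitted effect of over 55% in size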
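HT-1080-NT fibrosarcoma cells (2HG-overproducing), 750 cells/well in RPMI with 5% FBS, dosed after 2 h and incubated 48 h at 37C. CellTiter-Glo luminescence normalized to DMSO and no-cell wells; concentration-response curves fitted and classed.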
HT1080 IDH1KD tx = HT-1080 IDH1 knockdown cell toxicity (counter line); HT-1080 IDH1 knockdown viability, ATP luminescence, 48 h; 360,000 compounds, 2% hits; Potency, µM (doses to about 46.1 µM), for inactives: at the highest dose activity, negative = toxicity, most hits filed as cytotoxic;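 note: potency is the fitted concentration of half-maximal effect; 0% = DMSO wells and -100% = cell-free medium wells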
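Knockdown cells (IDH1KD HT-1080) received compounds 2 h after plating at 750 cells/well and were kept 48 h at 37 °C in 5% FBS RPMI. A CellTiter-Glo luminescence read gave % activity for curve fitting.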
DT40 TDP1 CPT = growth inhibition of DT40 Tdp1-/-;hTDP1 cells with camptothecin (screen for TDP1 inhibitors) | chicken DT40 Tdp1-/-;hTDP1 cells + 20 nM CPT, ATP luminescence, 48 h | Potency, µM (doses to about 46.2 µM), without a hit: top-dose activity change, negative = growth inhibition, actives largely listed as inhibitors | 420,000 compounds, 12% hits; note: potency is the fitted concentration of half-maximal effect; nearly all actives have a fitted effect of over 55% in size
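Chicken DT40 Tdp1-/- cells complemented with human TDP1, 400 cells/well, exposed to compounds plus 20 nM camptothecin for at least 48 h at 37 C; viability read as ATP content by CellTiter-Glo luminescence.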
TDP1 cell noCPT = qHTS for Inhibitors of human tyrosyl-DNA phosphodiesterase 1 (TDP1): qHTS in cells in absence of CPT | Potency, µM (series often up to 46.2 µM), for the others: at the top dose activity change, negative = growth inhibition, actives largely listed as inhibitors | 420,000 compounds, 15% hits | DT40 Tdp1-/- hTDP1 cells, no CPT, ATP luminescence, 48 h | AID 686978, 2013; note: potency is the fitted concentration of half-maximal effect; nearly all actives have a fitted effect of over 55% in size
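A cellular qHTS used chicken DT40 cells lacking endogenous Tdp1 but carrying stably transfected human TDP1. Compounds were applied without camptothecin, and cell growth kinetics were judged by ATP-dependent luminescence after ≥48 hr.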
uPA surface inh = cell surface uPA generation inhibition | cell surface uPA generation assay, qHTS | Potency, µM (series often up to 38.3 µM), inactives show top-dose activity change, negative = inhibition, most hits filed as inhibitors | 330,000 compounds, 0.31% hits | AID 540303; active = well fitted inhibition curve with a large enough effect; inconclusive = small, poorly fitted or top-dose-only effect; inactive = no such curve, though single readings can be large or run the other way; tested in mouse RAW 264.7 cells; note: potency is the fitted concentration of half-maximal effect; nearly all actives have a fitted effect of over 55% in size
Starred values were filed as active, the others as inactive; u = inconclusive; x = not tested or not shown; ! = not confirmed by another sample; [ ] = remark or other dose. Unless noted, calls come from the whole dose curve; as a rule, active = well fitted curve in the direction sought with a large enough effect; inconclusive = small, poorly fitted or top-dose-only effect, or another doubt; inactive = no such curve, though single readings can be large; an effect the other way counts as inactive or inconclusive. Unless noted, % is set by controls: 0 for no effect and ±100 for the full control effect.

SMILES	IL1B secr inh	HT1080NT lethal	HT1080 IDH1KD tx	DT40 TDP1 CPT	TDP1 cell noCPT	uPA surface inh
O=C(Cn1cc(C(=O)C(F)(F)F)c2ccccc21)N1CCCCCC1	x	x	x	-18%	-6%	x
Cc1ccc(CNC(=O)CNC(=S)N(Cc2ccccc2)Cc2cccnc2)cc1	u	-17%	-14%	u	26µM*	-7%
S=C1SCN(CCc2ccccc2)CN1CCc1ccccc1	-1	-6%	-17%	u	18µM*	x
CC(=O)Nc1cc(-c2cccc(CO)c2)cn2c(-c3ccc(C(C)=O)cc3)cnc12	-29	-26%	5%	u	21µM*	x
COc1ccc(C(=O)O/N=C(\N)c2ccccc2)c(OC)c1	-2	-19%	-22%	u	u	4µM*
Cc1cccc(C)c1NC(=O)C(c1ccc(C(F)(F)F)cc1)n1c(=O)c(-c2cc3ccccc3[nH]2)nc2ccccc21 (stereo not drawn)	90	u	21µM*	u	u	x
CCc1nnc(NS(=O)(=O)c2ccc(N=Cc3c(C)[nH]n(-c4ccc(Cl)cc4)c3=O)cc2)s1	-9	-15%	-3%	u	u	-3%
CCCCC[C@H](O)/C=C/[C@@H]1[C@@H](C/C=C\CCCC(=O)O)[C@@H](O)C[C@@H]1O	x	x	x	31%[4.12 µM]	6%[4.12 µM]	x
Cc1ccc(C)c(OCCOCCn2c(-c3ccc(Br)cc3)nc3ccccc3c2=O)c1C	x	x	x	u	15%	x
COc1ccc(CNC(=O)Nc2nc(C(N)c3ccccc3)cs2)cc1 (stereo not drawn)	0	u	u	u	21µM*	x
COc1cc(C(=S)N2CCOCC2)cc(OC)c1OC(=O)c1ccc(F)cc1	71	-4%	-4%	u	u	-1%
COCCN(C)C(=O)CC1C(=O)NCCN1CC(c1ccccc1)c1ccccc1 (stereo not drawn)	0	2%	4%	-9%	-4%	1%
CCCNc1nc2c(c(=O)n(C)c(=O)n2C)n1CCc1ccccc1	-23	u	-11%	5µM*	7.1µM*	x
O=C(O)CC1c2ccccc2CCN1C(=O)Nc1cc(Cl)ccc1Cl (stereo not drawn)	x	x	x	21µM*	21µM*	x
COc1cc(C=NNc2ccccc2)ccc1OC(=O)c1ccccc1	0	u	u	u	18µM*	x
C=C(C)Cn1c2ccc(NC(=O)CCc3cccc(Cl)c3)cc2c(=O)n1C	38	u	u	18µM*	15µM*	x
OCc1c[nH]c2ccccc12	23	7%	-3%	17µM*!	39µM*!	-4%
COc1ccc(Cl)cc1-c1cc(C(=O)NCc2cccc(Cl)c2)[nH]n1	-15	u	u	u	u	x
CCN(C(=O)C1CCN(S(=O)(=O)c2ccc3c(c2)CCCN3C(=O)C2CCC2)CC1)c1cccc(C)c1	x	x	x	16µM*	18µM*	x
COc1ccc(CN2CCN(CCCc3ccccc3)C(CCO)C2)cc1OC (stereo not drawn)	-13	2%	-3%	2%	-22%	0%
COc1ccccc1NC(=O)CN(Cc1ccco1)C(=O)c1cncc(Br)c1	-8	0%	-7%	-20%	-31%	-5%
Cc1cccc(OCC(=O)Nc2ccncc2)c1	54	-16%	-1%	4%	u	0%
Cc1ccc(N2C(=O)CC(N(O)C3CC(=O)N(c4ccc(C)cc4)C3=O)C2=O)cc1 (stereo not drawn)	0	11%	3%	u	u	2%
CCOC(=O)c1ccc(Nc2cc(C)nc(-c3ccccc3O)n2)cc1	u	-10%	9%	u	29µM*	0%
COC(=O)c1c(NC(=O)c2ccco2)sc2c1CCN(C(C)C)C2	-18	-1%	-2%	u	-12%	-10%
SMILES	IL1B secr inh	HT1080NT lethal	HT1080 IDH1KD tx	DT40 TDP1 CPT	TDP1 cell noCPT	uPA surface inh
COc1ccc(NC(=O)c2sc3nc(-c4ccc(OC)cc4)cc(C(F)(F)F)c3c2N)cc1	x	x	x	2.9µM*	1.8µM*	x
Cc1ccsc1C(=O)N(CC(C)C)c1c(N)n(Cc2ccccc2)c(=O)[nH]c1=O	0	-4%	-13%	2%	-9%	u
Cc1ccc(-c2cn3cccc(C)c3n2)cc1NS(=O)(=O)c1ccccc1	x	x	x	26µM*	16µM*	x
COc1ccc(N2C(=O)C(Cl)=C(N3CCOCC3)C2=O)cc1	-13	u	-26%	-19%	29µM*	-9%
Cc1c(C(=O)N2CCN(c3ccccn3)CC2)oc2c1C(=O)CC(C)(C)C2	10	2%	7%	u	u	10%
COc1ccc(OCCC(=O)OCC(=O)Nc2ccc(S(=O)(=O)N3CCOCC3)cc2)cc1	-65*	-11%	-11%	0%	-17%	x
Cn1cccc1C(=O)N1CCC[C@@]2(CCN(Cc3ccccc3)C2)C1	x	x	x	-6%	-18%	x
O=c1c(-c2cccs2)nc2cncnc2n1Cc1ccccc1	x	x	x	15%	13%	x
O=C(CSc1nc(=O)n(Cc2ccco2)c2c1CCC2)NCc1ccccc1	x	x	x	-24%	-26%	x
COc1ccc(/C=N/NC2=NS(=O)(=O)c3ccccc32)cc1OC	0	-9%	u	-16%	-4%	1%
CC(C)CCNC(=S)Nc1ccc([N+](=O)[O-])cc1	-71*	u	u	u	u	-20%
